# Source: PubChem BioAssay
# The list is not random: actives were taken first. Their share in the collection is about 2.3%.
# Tau fil binding – tau filament binding | P10636 | actives 2% (n = 71,000) | Potency, µM (highest dose often 57.1 µM), for the others: at the highest dose activity change, negative = inhibition | recombinant tau filaments, thioflavin S fluorescence, 15 h; filaments grown with octadecylsulfate alongside compound;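 note: potency is the fitted concentration of half-maximal effect; % is set by controls: 0 for no effect and ±100 for the full control effect; actives lower thioflavin S fluorescence by blocking filaments or displacing dye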
#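 Assay mix: 1 uM His-tagged tau, 30 uM sodium octadecylsulfate, thioflavine S dye in HEPES/NaCl/DTT buffer. Compound is added prior to the inducer. Fluorescence after 15 h at 37 C.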
# ALOX15B inhib – 15-hLO-2 (ALOX15B) enzyme inhibition; O15296; purified 15hLO-2, xylenol orange hydroperoxide absorbance; Potency, µM (top dose mostly 57.1 µM), for inactives: at the highest dose activity change, negative = inhibition, usual class: inhibitors; actives 0.56% (n = 110,000); AID 881; note: potency is the fitted concentration of half-maximal effect; % is set by controls: 0 for no effect and ±100 for the full control effect; nearly all actives have a fitted effect of over 60% in size
#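 Purified human 15hLO-2 (50 nM) preincubated 15 min with compound, then 45 uM arachidonic acid for 90 min at RT in 25 mM Hepes pH 7.5, 0.01% Triton X-100. Hydroperoxide detected by Fe-xylenol orange; 573/405 nm absorbance ratio.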
# ALOX15 inhib – 15-hLO (ALOX15) enzyme inhibition. purified 15hLO-1, xylenol orange hydroperoxide absorbance. Potency, µM (doses to about 57.1 µM), without a hit: at the highest dose activity change, negative = inhibition, hits mostly inhibitors. P16050. actives 1.4% (n = 74,000); note: potency is the fitted concentration of half-maximal effect; % is set by controls: 0 for no effect and ±100 for the full control effect; nearly all actives have a fitted effect of over 55% in size
# Target sequence (P16050 whole entry, looked up): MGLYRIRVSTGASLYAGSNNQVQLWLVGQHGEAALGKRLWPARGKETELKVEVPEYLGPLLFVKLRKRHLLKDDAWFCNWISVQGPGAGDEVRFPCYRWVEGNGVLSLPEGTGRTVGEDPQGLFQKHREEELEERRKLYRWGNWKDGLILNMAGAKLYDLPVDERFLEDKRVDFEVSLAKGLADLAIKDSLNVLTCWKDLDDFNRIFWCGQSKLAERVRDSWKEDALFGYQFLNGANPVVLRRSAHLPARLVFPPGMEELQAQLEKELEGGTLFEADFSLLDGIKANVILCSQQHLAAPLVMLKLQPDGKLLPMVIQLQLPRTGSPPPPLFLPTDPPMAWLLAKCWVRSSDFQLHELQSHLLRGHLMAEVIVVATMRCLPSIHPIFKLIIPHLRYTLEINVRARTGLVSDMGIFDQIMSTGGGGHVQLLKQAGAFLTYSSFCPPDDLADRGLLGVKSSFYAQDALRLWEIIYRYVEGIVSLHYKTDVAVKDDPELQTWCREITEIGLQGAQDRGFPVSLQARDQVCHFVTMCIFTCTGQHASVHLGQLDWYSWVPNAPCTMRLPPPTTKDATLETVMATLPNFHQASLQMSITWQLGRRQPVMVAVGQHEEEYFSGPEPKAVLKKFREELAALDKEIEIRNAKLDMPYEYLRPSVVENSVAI
#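 Quantitative HTS in 25 mM Hepes pH 7.5 containing 0.01% Triton X-100: human 15hLO-1 at 40 nM, arachidonic acid at 50 uM, 6 min turnover. Product quantified via ferrous oxidation/xylenol orange, 573:405 nm absorbance ratio.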
# GFP derepression – epigenetic GFP locus derepression in mouse cells | mouse C127i GFP locus derepression, cytometry, 30 h | Potency, µM (highest dose often 46.1 µM), without a hit: top-dose GFP derepression (activation) | actives 0.09% (n = 68,000) | AID 597; note: % of control where 0% means no effect
#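 Locus derepression in mouse mammary C127i cells whose integrated CMV-GFP reporter is normally silent; GFP expression after 30 h compound treatment was quantified by counting fluorescent cells.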
# HBB splicing – modulators of hemoglobin beta chain splicing; HBB splicing reporter cell assay, activation; EGFP reporter with mutant IVS2-654 intron; response scale: normalised to 500 nM splice-correcting PNA; Potency, µM (doses to about 46.1 µM), without a hit: top-dose activation, hits mostly activators; actives 0.06% (n = 65,000); note: potency is the fitted concentration of half-maximal effect; 0% is about no effect
#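 HeLa cells stably expressing EGFP interrupted by mutant beta-globin intron 2 (IVS2-654), 500/well in 2% FCS. Treated with compound for 2 days at 37C. Splicing correction scored as total well GFP intensity (488 nm excitation, 500-520 nm emission); 500 nM antisense PNA served as control.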
# Ub-GFP proteasome – ubiquitin-GFP accumulation via proteasome inhibition | AID 526 | Ubiquitin-GFP reporter cells, proteasome inhibition, GFP fluorescence; response scale: untreated = 0%, 10 µM MG-132 = 100% | 67,000 tested, under 10 active | Potency, µM (highest dose often 45.9 µM), for the others: at the top dose activation (GFP accumulation), most hits filed as activators; active = well fitted activation curve with a large enough effect, not every such curve was filed as active; inconclusive = small, poorly fitted or top-dose-only effect, or another doubt; inactive = no such curve, though single readings can be large or run the other way; note: potency is the fitted concentration of half-maximal effect
#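 Reporter cells (U2OS, ubiquitin-G76V-GFP fusion) are plated overnight, then treated 4 hr at 37 °C with compound titrations from 46 uM down to 2.9 nM. Activity is scaled against untreated cells and 10 uM MG-132.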
# Starred values were filed as active, the others as inactive; ? = inconclusive; · = no result given; ! = repeats disagree; [ ] = remark or other dose. Unless noted, calls come from the whole dose curve; as a rule, active = well fitted curve in the direction sought with a large enough effect; inconclusive = small, poorly fitted or top-dose-only effect, or another doubt; inactive = no such curve, though single readings can be large; an effect the other way counts as inactive or inconclusive.
SMILES,Tau fil binding,ALOX15B inhib,ALOX15 inhib,GFP derepression,HBB splicing,Ub-GFP proteasome
CNC(C)(C)Cc1ccccc1,-16%[25.6 µM],-6%,-5%,3%[20.6 µM],0%[20.6 µM],0%[20.5 µM]
N[C@H](Cn1oc(=O)[nH]c1=O)C(=O)O,-9%,·,·,-4%,5%,14%
C[C@@H]1O[C@H](O[C@H]2C[C@@H](O)[C@]3(CO)[C@H]4[C@H](O)C[C@]5(C)[C@@H](C6=CC(=O)OC6)CC[C@@]5(O)[C@H]4CC[C@]3(O)C2)[C@@H](O)[C@H](O)[C@H]1O,?,·,·,0%[9.22 µM],·,1%
Nc1cc(Cl)ccc1Cl,-1%,9%,-5%,·,1%,·
CCCCC/C=C\C/C=C\C/C=C\C/C=C\CCCC(=O)Nc1ccc(O)cc1C,·,9%[0.0915 µM],·,·,·,·
C=CCc1cc(OC)c2c(c1OC)OCO2,·,10%,4µM*,·,·,·
COC(=O)C(O)(c1ccc(NC(=S)NC(=O)c2ccccc2)cc1)C(F)(F)F (centres undefined),·,16µM*,·,·,·,·
CCC(=Nc1ccc(OC)cc1OC)c1c(O)n(C2CCCCC2)c(=O)[nH]c1=O,10µM*,-12%,?,0%,5%[1.84 µM],4%
CN1C[C@H](C(=O)N[C@@]2(C)O[C@@]3(O)[C@H]4CCCN4C(=O)[C@@H](Cc4ccccc4)N3C2=O)C=C2c3cccc4[nH]cc(c34)C[C@@H]21,189%[11.4 µM],-7%[11.4 µM],-16%[11.4 µM],2%[9.22 µM],3%[9.22 µM],-1%[9.17 µM]
CCCCC/C=C\C/C=C\C/C=C\C/C=C\CCCC(=O)NCC(=O)O,32%,10µM*!,2.5µM*,-1%,-1%,-6%
CC(C)CN(CC(C)C)c1ccc(C=C2C(=O)NC(=S)NC2=O)cc1[N+](=O)[O-],·,10µM*,·,·,·,·
FC(F)(F)c1nc2ccc(SSc3ccc4nc(C(F)(F)F)[nH]c4c3)cc2[nH]1,2%[11.4 µM],-23%[11.4 µM],?,2%[9.22 µM],1%[9.22 µM],3%[9.17 µM]
CN(C)[C@@H]1C(=O)C(C(N)=O)=C(O)[C@]2(O)C(=O)C3=C(O)c4c(O)cccc4[C@@](C)(O)[C@@H]3C[C@@H]12,?,·,·,-5%[9.22 µM],·,2%
C[C@@H]1O[C@@H](O[C@H]2C[C@@H](O)[C@]3(CO)[C@@H]4[C@@H](O)C[C@]5(C)[C@H](C6=CC(=O)OC6)CC[C@@]5(O)[C@H]4CC[C@@]3(O)C2)[C@H](O)[C@H](O)[C@@H]1O,-2%,-6%,-5%,-2%,5%,0%
O=c1cccc2n1C[C@@H]1C[C@H]2CN2CCCC[C@H]12,32µM*,·,·,-2%[9.22 µM],·,-1%
CCC(=NCc1ccco1)c1c(O)n(C2CCCCC2)c(=O)[nH]c1=O,-10%,-11%,?,0%,2%[1.84 µM],3%
COc1cc2c(cc1O)C[C@H]1c3c(cc(OC)c(O)c3-2)CCN1C,40µM*,8%,-14%[25.6 µM],-7%[9.22 µM],·,0%
O=c1[nH]oc2c1CCNC2,32µM*!,5%,-4%,1%,1%[20.6 µM],9%
CC(C)(OO)c1ccccc1,-3%,5%,0.13µM*,·,0%,·
CC(=O)OC1=CC2=CC[C@H]3[C@H]4CCC(=O)[C@@]4(C)CC(=O)[C@]3(S)[C@]2(C)CC1,4%[11.4 µM],-18%[11.4 µM],-9%[11.4 µM],7%[9.22 µM],2%[9.22 µM],-3%[9.17 µM]
C[C@H]1CC[C@]2(NC1)O[C@@H]1C[C@@H]3[C@@H]4CC=C5C[C@H](O)CC[C@@]5(C)[C@H]4CC[C@@]3(C)[C@H]1[C@@H]2C,?,·,·,-2%[9.22 µM],·,4%
O[N+]1=CC=CCC1=S.On1ccccc1=S.[Zn],·,?,2.5µM*,·,·,·
O=Nc1ccc(Nc2ccccc2)cc1,32µM*,?,-21%,·,-1%,·
NS(=O)(=O)C[C-]1C=C[CH]([Sb-]([Cl])([Cl])([Cl])([Cl])[Cl])C=C1.c1ccncc1 (centres undefined),12%[11.4 µM],1%[11.4 µM],15%[11.4 µM],0%[9.22 µM],-1%[9.22 µM],1%[9.17 µM]
CN[C@@H](C)[C@@H](O)c1ccccc1,-3%,0.63µM*,0.4µM*,-1%,1%,-4%
SMILES,Tau fil binding,ALOX15B inhib,ALOX15 inhib,GFP derepression,HBB splicing,Ub-GFP proteasome
COc1ccc2[nH]c3c(c2c1)CCN=C3C,2.5µM*,28%[25.6 µM],?,4%[20.6 µM],0%[20.6 µM],-11%[20.5 µM]
CN1CCC(n2nccc2N)CC1,-8%,2%,-2%,-4%,2%,-2%
CCCCN1C(=O)NC(=O)C2(Cc3c(nc4ccccn4c3=O)N3CCc4ccccc4C32)C1=O (centres undefined),21%,-15%,20µM*,4%,-1%,-2%
Oc1ccc(Cl)cc1Sc1cc(Cl)ccc1O,5%[11.4 µM],16µM*,4µM*,6%[9.22 µM],1%[9.22 µM],-2%[9.17 µM]
c1ccc2c(CCNC3=NCCC3)c[nH]c2c1,-2%,2%,13µM*,6%,0%[57.5 µM],0%
N#CC1=C(N)Oc2n[nH]c(-c3cccs3)c2C1c1ccsc1 (centres undefined),13%,-13%,4µM*,-3%,-1%,5%
C=C[C@@H]1CN2CC[C@H]1C[C@H]2[C@@H](O)c1ccnc2ccccc12,-11%,·,·,-1%[9.22 µM],·,3%
COc1ccc(P2(=O)Nc3ccccc3N2)cc1,16µM*,-6%,?,-2%,4%[0.369 µM],·
CCN(CC)C(=O)N[C@@H]1C=C2c3cccc4[nH]cc(c34)C[C@@H]2N(C)C1,3%,·,·,1%,-1%,-3%
CC1(C)CN=C(NCc2ccccc2Cl)S1,25µM*,31%,14%,6%,6%,-2%
COc1cc2c(cc1O)CC1c3c(cc(O)c(OC)c3-2)CCN1C (centres undefined),·,-16%,-3%[25.6 µM],·,·,·
